# Measurements as given in PubChem BioAssay AID382 (SGCOxCompounds, 2006).
# Activity calls are given as the source filed them. No rule for the calls is given here.
# Target: Dual specificity protein kinase CLK1 (Homo sapiens) (UniProt P49759)
# Assay: ligand-induced CLK1 melting temperature shift – biophysical, recombinant human kinase, DSF (AID 382)
# Conditions: Recombinant CLK1, thermal shift (DSF), buffer 10 mM HEPES, stronger effect = higher value
# [1] = measured here: replicate experiment 2, at 10 µM, run 2, protein 2 µM, NaCl 150 mM
# Chain of Dual specificity protein kinase CLK1 (Homo sapiens) (P49759 whole entry, looked up): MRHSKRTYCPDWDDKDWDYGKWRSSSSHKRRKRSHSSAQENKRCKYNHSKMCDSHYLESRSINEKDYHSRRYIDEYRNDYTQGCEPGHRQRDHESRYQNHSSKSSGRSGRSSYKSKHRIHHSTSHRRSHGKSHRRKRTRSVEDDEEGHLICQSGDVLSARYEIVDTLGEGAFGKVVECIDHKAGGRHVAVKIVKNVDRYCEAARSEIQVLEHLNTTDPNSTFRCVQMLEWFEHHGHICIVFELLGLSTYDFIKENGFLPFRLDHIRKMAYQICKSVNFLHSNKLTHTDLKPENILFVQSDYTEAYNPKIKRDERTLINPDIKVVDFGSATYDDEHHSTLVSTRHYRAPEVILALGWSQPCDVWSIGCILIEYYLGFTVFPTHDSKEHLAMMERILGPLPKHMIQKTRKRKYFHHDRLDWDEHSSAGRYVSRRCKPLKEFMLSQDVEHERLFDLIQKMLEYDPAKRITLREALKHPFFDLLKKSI
structure (smiles),measurement,setting,value
N#C/C(=C1\Nc2ccccc2S1)c1ccnc(NCCc2cccnc2)n1,Tm shift,"at 10 µM, protein 2 µM, pH 7.5, NaCl 150 mM, with 50 µM L-Arg/L-Glu (1:1)",5.9 Celsius (active)
Cc1c2ccncc2c(C)c2c1[nH]c1ccccc12,Tm shift,"at 10 µM, protein 2 µM, pH 7.5, NaCl 150 mM, with 50 mM Arg/Glu",3.3 Celsius (active)
CCn1cnc2c(Nc3cccc(Cl)c3)nc(N[C@@H]3CCCC[C@@H]3N)nc21,Tm shift,[1],4.5 Celsius
COc1ccc2c(c1)/C(=C/c1cnc[nH]1)C(=O)N2,Tm shift,[1],3.4 Celsius
